The results in this text go back to PubChem BioAssay (NCATS).

“And” between values parts separate entries of the source, which are not always exact repeats. Equal values may be shown once. Records with an inconclusive call do not appear. Values without a mark were called inactive. The source made the active and inactive calls. Calls come from the whole dose curve; as a rule, active = well fitted curve in the direction sought with a large enough effect; inconclusive = small, poorly fitted or top-dose-only effect, or another doubt; inactive = no such curve, though single readings can be large; an effect the other way counts as inactive or inconclusive.
Potency is the fitted concentration of half-maximal effect.

Chain of Cellular tumor antigen p53 (Homo sapiens) (P04637 whole entry, looked up): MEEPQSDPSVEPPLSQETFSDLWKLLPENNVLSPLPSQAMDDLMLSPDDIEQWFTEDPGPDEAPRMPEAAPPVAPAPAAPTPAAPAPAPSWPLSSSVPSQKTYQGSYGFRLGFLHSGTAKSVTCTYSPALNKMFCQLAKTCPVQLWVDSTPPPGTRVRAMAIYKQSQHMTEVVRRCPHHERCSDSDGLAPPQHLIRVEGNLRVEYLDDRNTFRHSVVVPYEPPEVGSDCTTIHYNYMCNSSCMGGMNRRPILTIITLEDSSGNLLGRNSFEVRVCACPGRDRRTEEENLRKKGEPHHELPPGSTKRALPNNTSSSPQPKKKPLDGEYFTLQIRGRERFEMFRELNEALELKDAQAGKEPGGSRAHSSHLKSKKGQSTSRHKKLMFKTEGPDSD

The first assay addresses Cellular tumor antigen p53 (Homo sapiens) (UniProt P04637). Briefly: Primary qHTS for small molecule compounds that upregulate eGFP-tagged delta133p53alpha (in N-terminal) cells. (AID 2060322).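 For activation: cells pre-induced with doxycycline then dosed without doxycycline; 0% = DMSO vehicle and 100% = reference activator.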 Note: nearly all actives have a fitted effect of over 75% in size. As to conditions: NCI-H358 eGFP-delta133p53alpha fluorescence, 24 h; activation: active compounds read high. An outline of the steps:
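NCI-H358 cells pre-induced 24 h with 10 ng/ml doxycycline for eGFP-delta133p53alpha, plated dox-free and exposed 24 h at 37C to titrated compounds. Fixed, Hoechst-stained; gated GFP peak intensity by laser scanning cytometry, normalized to DMSO (0%) and 57.5 uM 5-azacytidine (100%).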
(In general: In qHTS, concentration-response curves come from the screen itself.)
For `CCCCNc1cc(C(=O)O)cc(S(N)(=O)=O)c1Oc1ccccc1`, the activation was 1.67% and 7.38% and -16.3%.
On the same count and under the same terms, the same measure for `CCCCS(=N)(=O)CCC(N)C(=O)O` (stereo not drawn): -49.8%.
As for `NC(=O)c1ncn([C@@H]2O[C@H](CO)[C@@H](O)[C@H]2O)c1O`, the activation is -26.8% and 40.7%.
The same measure, in the same setting: the result for `NCCS(=O)(=O)O` reads -4.87% and 12%.
The same measure, in the same setting: the result for `Cc1cnc(NC(=O)C2=C(O)c3ccccc3S(=O)(=O)N2C)s1` reads -27.7% and -26.4% and -6.82%.
As for `Nc1ncn([C@@H]2O[C@H](CO)[C@@H](O)[C@H]2O)c(=O)n1`, the Potency is 1.69 µM (active).
Turning to `CN(CCOc1ccc(NS(C)(=O)=O)cc1)CCc1ccc(NS(C)(=O)=O)cc1`, the activation was -5.08% and 6.34% and 4.63%.
As for `Cc1cc(Cl)ccc1OCCCC(=O)NO`, the activation is 35.3% and -37.1% and -6.7%.

The target is the same in a further assay. Briefly: Primary qHTS for small molecule compounds that upregulate eGFP-tagged delta133p53alpha (in C-terminal) cells. (AID 2060324).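 For GFP increase (activation): 0% = DMSO wells and 100% = 57.5 µM 5-azacytidine.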 The note with it: NCI-H358 delta133p53alpha-eGFP (C-terminal tag), GFP fluorescence imaging, 24 h; series mostly up to 57.5 µM; GFP increase (activation): at the top concentration. The essentials:
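Doxycycline (100 ng/ml, 24 h) first induced the eGFP fusion in NCI-H358 C-terminal-tag cells. Washed-out cells then received titrated compounds for 24 h at 37 °C before paraformaldehyde fixation, Hoechst staining and cytometric GFP quantification.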
For the molecule `CCCc1c(OCCCOc2ccc(OCC(=O)O)cc2)ccc(C(C)=O)c1O`, the “GFP increase (activation)” value was -3.02%.
As for `COc1ccc2[nH]cc(CCNC(C)=O)c2c1`, the “GFP increase (activation)” value was -2.36%.
The same measure, in the same setting: the same measure for `CCC(C)N(C)C(=O)c1cc2ccccc2c(-c2ccccc2Cl)n1` (stereo not drawn): -7.16%; for `O=c1c(O)c(-c2ccc(O)cc2O)oc2cc(O)cc(O)c12`: 4.32%.
With `CC(C)NCC(O)c1ccc(NS(C)(=O)=O)cc1` (stereo not drawn), the “GFP increase (activation)” value is -3.69%.
On the same count and under the same terms, the result for `COc1ccc(C2CNC(=O)C2)cc1OC1CCCC1` (stereo not drawn) reads -14.8%; that for `O=C1CCC(N2C(=O)c3ccccc3C2=O)C(=O)N1` (stereo not drawn), -6.52%.
On the same count and under the same terms, the result for `Nc1ncnc2c1ncn2[C@@H]1O[C@H](CO)[C@@H](O)[C@H]1O` reads 3.8%.
Same read-out and setting: the same measure for `O=c1[nH]cc(F)c(=O)[nH]1`: 7.4%; for `Cc1cccc(-c2[nH]ncc2-c2ccc3ncccc3n2)n1`: 6.06%; for `CCn1cc(C(=O)O)c(=O)c2cc(F)c(N3CCNC(C)C3)c(F)c21` (stereo not drawn): -8.02%.
Regarding `CNC[C@H](O)c1ccc(O)c(O)c1`, the “GFP increase (activation)” value was -0.925%.
Same read-out and setting: the same measure for `Nc1nc2c(ncn2COC(CO)CO)c(=O)[nH]1`: 0.0882%; for `NCCCCCC(=O)O`: -1.99%.
Same read-out and setting: the same measure for `CC(C)NCC(O)COc1ccc(CCOCC2CC2)cc1` (stereo not drawn): -3.9%; for `O=C(O)C1CCCN(CCC=C(c2ccccc2)c2ccccc2)C1` (stereo not drawn): 2%; for `NS(=O)(=O)c1cc2c(cc1Cl)NC=NS2(=O)=O`: -5.56%.
As to `CCN(CC)CCNC(=O)c1c(C)[nH]c(/C=C2\C(=O)Nc3ccc(F)cc32)c1C`, the Potency was 6.75 µM (active).
Regarding `CN(C)C(=O)C(CCN1CCC(O)(c2ccc(Cl)cc2)CC1)(c1ccccc1)c1ccccc1`, the “GFP increase (activation)” value was 7.11%.
Consider `CCOC(=O)C(C)(C)Oc1ccc(Cl)cc1`, for which the “GFP increase (activation)” value is -7.97%.
Still for that read-out and setting: the same measure for `COc1cccc(-c2cc(=O)c3ccccc3o2)c1N`: -6.26%.
Same read-out and setting: the same measure for `C[C@@H](c1ncncc1F)[C@](O)(Cn1cncn1)c1ccc(F)cc1F`: 0.903%; for `CN1CCC(=C2c3ccccc3CC(=O)c3sccc32)CC1`: 3.43%.
The same measure, in the same setting: the result for `CC12CC3CC(C)(C1)CC(N)(C3)C2` reads 7.22%; that for `CC(C(=O)O)c1cccc(C(=O)c2ccccc2)c1` (stereo not drawn), -0.456%; that for `Nc1nnc(-c2cccc(Cl)c2Cl)c(N)n1`, -5.88%.
For the molecule `CNC[C@H](O)c1cccc(O)c1`, the “GFP increase (activation)” value is -6%.
`NC(=O)c1ncn([C@@H]2O[C@H](CO)[C@@H](O)[C@H]2O)n1`: the “GFP increase (activation)” value was -3.53%.
For the molecule `CC(C)(C)NCC(O)c1ccc(O)c(CO)c1` (stereo not drawn), the “GFP increase (activation)” value is -20.5%.
On the same count and under the same terms, the result for `COC(=O)Nc1nc2ccc(C(=O)c3cccs3)cc2[nH]1` reads 33.8%; that for `O=C1N(c2ccccc2)c2ccccc2C1(Cc1ccncc1)Cc1ccncc1`, -1.29%.
On the same count and under the same terms, the result for `Nc1nc2c(ncn2COCCO)c(=O)[nH]1` reads -8.18%; that for `CCCCNc1cc(C(=O)O)cc(S(N)(=O)=O)c1Oc1ccccc1`, -9.11%.
On the same count and under the same terms, the same measure for `CCCCS(=N)(=O)CCC(N)C(=O)O` (stereo not drawn): 0.969%; for `NC(=O)c1ncn([C@@H]2O[C@H](CO)[C@@H](O)[C@H]2O)c1O`: 0.296%.
In the case of `NCCS(=O)(=O)O`, the “GFP increase (activation)” value was 0.173%.
The same measure, in the same setting: the same measure for `Cc1cnc(NC(=O)C2=C(O)c3ccccc3S(=O)(=O)N2C)s1`: -6.68%.
As for `Nc1ncn([C@@H]2O[C@H](CO)[C@@H](O)[C@H]2O)c(=O)n1`, the Potency was 21.3 µM (active).
As to `CN(CCOc1ccc(NS(C)(=O)=O)cc1)CCc1ccc(NS(C)(=O)=O)cc1`, the “GFP increase (activation)” value was -5.85%.
On the same count and under the same terms, the result for `Cc1cc(Cl)ccc1OCCCC(=O)NO` reads -11.4%.
